Measurements: PubChem BioAssay AID361 (National Center for Advancing Translational Sciences (NCATS), 2006)
Screen size: about 51,000 compounds; about 600 (1.2%) were called active. Another 2% or so got no clear call; they are omitted. Many of the other results were omitted from the sample, so actives are more common in it than they were. Unmarked numbers belong to inactive results. Cut-off read from the data, not from the text of the source: active = potency below about 11 µM; inconclusive = mostly about 12 µM to 25 µM; inactive = weaker than that;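 the screen sought inhibitors and activators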.

test system: pyruvate kinase (Bacillus stearothermophilus); assay: Pyruvate Kinase; conditions: purified pyruvate kinase, luminescence ATP production; ribose 5-phosphate activator present at AC10
Method: Pyruvate kinase (partially purified from Bacillus stearothermophilus) was assayed for its ability to generate ATP from ADP using phosphoenolpyruvate (PEP) as a substrate. ATP generation was detected in a coupled reaction by luciferase-mediated luminescence, an ATP-dependent process. Pyruvate kinase substrates, PEP and ADP, were present in the assay at Km and […]-fold below Km respectively. The enzyme was assayed at an intermediate level of activity to screen for inhibitors and activators. In addition, ribose 5 phosphate, a positive modulator of pyruvate kinase, was included in the assay at AC10 in order to identify possible potentiators.
NCGC Assay Protocol Summary:
Three uL of substrate mix (final concentration, 50 mM imidazole pH 7.2, 50 mM KCl, 7 mM MgCl2, 2 mM PEP, 0.1 mM ADP, 0.7 nM ribose 5 phosphate, 0.01% Tween 20, 0.05% BSA) was dispensed into 1536 well plates. 23 nL of compound were delivered by a pin tool and 1 uL of enzyme mix (final concentration, 10 nM pyruvate kinase, 50 mM imidazole pH 7.2, 0.05% BSA) was added. After centrifugation at 1000 rpm for less than a minute, plates were incubated at room temperature for 2 hours. Three uL of detection and kinase stop mix (PKLight, Cambrex) was added, the plates centrifuged, and luminescence read by a ViewLux (Perkin Elmer) at 5 second exposure/plate. Data were normalized to the controls for AC100 stimulation (5 uM ribose 5 phosphate) and to AC100 inhibition (110 uM luteolin).
Potency is the fitted concentration of half-maximal effect.

SMILES	Potency
CCCOc1ccc(CN(CCO)CCO)cc1C(=O)OC	> 57 µM
N#Cc1nc(-c2ccc(OCc3ccccc3)cc2)oc1NCCCN1CCOCC1	1.88 µM (active)
O=C(Nc1ccc(Cl)cn1)c1cnn2cccnc12	8.73 µM (active)
O=C(Nc1ccc(Oc2ccccc2)cc1)c1ccco1	51.8 µM
COc1ccc2nc(N3CCCC(O)C3)c(C#N)cc2c1 (centres undefined)	41.4 µM
Cc1cc(N2CCCC2)n2nc(C)c(-c3ccccc3)c2n1	> 57 µM
O=C(C1CCCO1)N1CCC(c2nc3ccccc3[nH]2)CC1 (centres undefined)	> 57 µM
Cc1cc(=O)oc(C)c1C(=O)Nc1cnc2ccccc2c1	> 57 µM
COC(=O)C(CC(=O)Nc1cc(C)ccc1C)Nc1ccccc1OC (centres undefined)	> 57 µM
O=C(c1ccccc1)N1CCN(C(=O)N2CCCCC2)CC1	> 57 µM
Cc1cc(C)c(C#N)c(SCc2ccccc2C(=O)O)n1	> 57 µM
NC(=O)COc1ccc2c3c(c(=O)oc2c1)CCCCC3	> 57 µM
COc1cccc(N(CC(=O)NC2CCCC2)C(=O)Cn2nnc(-c3ccc(C)cc3)n2)c1	> 57 µM
CCOc1cc(C(=O)Nc2ncccn2)cc(OCC)c1OCC	> 57 µM
Cc1cc(C)c2nc(SCCC#N)nc(C)c2c1	48.9 µM
Cc1nc(NCc2ccccc2)c(C(N)=O)c2c1COC(C)(C)C2	> 25.6 µM
Cc1nn(Cc2ccccc2)c(Cl)c1C(=O)OC1CCOC1=O (centres undefined)	> 57 µM
Cc1ccc(Cc2nc(-c3cccc(C)c3)no2)cc1	> 57 µM
CCCCCCn1c(CN2CCCCC2)nc2c1c(=O)n(C)c(=O)n2C	> 57 µM
CCCc1nnc(NC(=O)c2cc(OC)cc(OC)c2)s1	> 57 µM
CC1CCCN(C(=O)Cn2c(=O)oc3ccccc32)C1 (centres undefined)	> 57 µM
CCCn1c(C(O)c2cc(OC)ccc2OC)nc2ccccc21 (centres undefined)	> 57 µM
N#Cc1c2c(c(N3CCN(CCO)CC3)n3c1nc1ccccc13)CCCC2	> 57 µM
COC(=O)Cc1nc2ccccc2[nH]1	> 57 µM
CCC(C)NC(=O)N[C@@H](CCSC)C(=O)O (some centres undefined)	> 57 µM

SMILES	Potency
O=C(Nc1ncccn1)c1cccs1	> 57 µM
Cc1noc(C)c1C(=O)OCC(=O)/C=C1\N(C)c2ccccc2C1(C)C	> 57 µM
CC(C)OC(=O)c1cc(NC(=O)C2C3CCC(O3)C2C(=O)O)cc(C(=O)OC(C)C)c1 (centres undefined)	6.13 µM (active)
Cn1c(=O)c2c(nc(N3CCCCCC3)n2CC(O)COc2ccc(Cl)cc2)n(C)c1=O (centres undefined)	> 57 µM
O=C(NCc1ccco1)c1ccc(CS(=O)(=O)Cc2ccc(F)cc2)o1	> 57 µM
CCN(Cc1cc2cc(C)ccc2[nH]c1=O)S(=O)(=O)c1ccccc1	> 57 µM
OCCCN1c2ccccc2Nc2nnc(-c3ccccc3)cc21	6.08 µM (active)
Cn1c(=O)n(CCc2ccccc2)c(=O)c2c1nc1n2CCCN1c1ccccc1	> 57 µM
COc1ccc(N2C(=O)c3cccc4cccc(c34)C2=O)nn1	> 57 µM
CCC(=O)N(Cc1cc2cc(OC)ccc2[nH]c1=O)c1ccccc1C	> 57 µM
COc1ccc2oc(C)c(NC(C)=O)c2c1	> 57 µM
Cc1cccc(NC(=O)c2ccccc2NC(=O)C(C)(C)C)n1	> 57 µM
CC(C)(C)NC(=O)C(c1ccco1)N(Cc1ccc2c(c1)OCO2)C(=O)Cn1nnc2ccccc21 (centres undefined)	> 57 µM
Cc1cc(C(F)(F)F)c(C#N)c(SCC(=O)NC2CC2)n1	> 25.6 µM
COc1cccc(NC(=O)c2ccccc2SC)c1	> 57 µM
CSc1ccc(Cl)c(C(=O)OCC(=O)N2CC(C)OC(C)C2)c1 (centres undefined)	> 57 µM
O=C(c1cccs1)N1CCC(c2nc3ccccc3s2)CC1	> 57 µM
O=C(OC1CCOC1=O)c1ccc(-c2nc3ccccc3s2)s1 (centres undefined)	4.84 µM (active)
CCCCOc1ccc(C(C)(O)CCN2CCOCC2)cc1 (centres undefined)	> 57 µM
COc1cc(OC)cc(C(=O)Nc2ccc(-c3nc4ccccc4o3)c(O)c2)c1	> 57 µM
CCOC(=O)c1cc(-c2nnc(-c3cc(OC)c(OC)c(OC)c3)o2)c(C)nc1C	> 57 µM
COc1ccc(N=Cc2c(O)[nH]c3ccccc23)cc1OC	4.61 µM (active)
CN(c1nc2ccccc2n2c(-c3ccco3)nnc12)S(=O)(=O)c1ccccc1	> 57 µM
CCc1nnc(NC(=O)c2nc3nccc(C)n3n2)s1	> 57 µM
